Shown are actives, neighbours in structure and some others; about 19% of the full set was active somewhere.
IL-1B inflam inh – qHTS for Inhibitors of Inflammasome Signaling: IL-1-beta AlphaLISA Primary Screen; THP-1 LPS/ATP IL-1B secretion, AlphaLISA, 16 h; hits give low values; 4.7% of 360,000 active; AID 743279, 2014; activity change, % at 57.5 µM; in the data active = activity change below about -50%; inconclusive = mostly about -30% to -49%
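THP-1 cells pretreated 1 hr with compounds (up to 57.5 uM final), then stimulated with LPS (250 ng/mL final) plus ATP (1.25 mM final); secreted IL-1B measured by AlphaLISA after 16 hr, decreased signal indicating inhibition.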
HT1080NT lethal – qHTS for induction of synthetic lethality in tumor cells producing 2HG: qHTS for the HT-1080-NT fibrosarcoma cell line | 1.6% of 360,000 active | AID 686970, 2013 | HT-1080-NT fibrosarcoma viability, CellTiter-Glo ATP luminescence, 48 h | Potency, µM (top dose mostly 46.1 µM), for the others: top-dose activity, negative = less viability, most hits filed as cytotoxic;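 note: NT is the 2HG producing partner of a matched IDH1 knockdown line; potency is the fitted concentration of half-maximal effect; 0% = DMSO-treated cells and -100% = media-only wells without cells; nearly all actives have a fitted effect of over 55% in size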
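HT-1080-NT fibrosarcoma cells (2HG-overproducing), 750 cells/well in RPMI with 5% FBS, dosed after 2 h and incubated 48 h at 37C. CellTiter-Glo luminescence normalized to DMSO and no-cell wells; concentration-response curves fitted and classed.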
TDP1 cell noCPT – qHTS for Inhibitors of human tyrosyl-DNA phosphodiesterase 1 (TDP1): qHTS in cells in absence of CPT. DT40 Tdp1-/- hTDP1 cells, no CPT, ATP luminescence, 48 h. Potency, µM (highest dose often 46.2 µM), for inactives: at the top dose activity change, negative = growth inhibition, usual class: inhibitors. 15% of 420,000 active. AID 686978, 2013; note: potency is the fitted concentration of half-maximal effect; nearly all actives have a fitted effect of over 55% in size
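No-CPT arm: Tdp1-/-;hTDP1 DT40 cells (400/well) plus compounds, incubated ≥48 hr at 37 °C. Readout CellTiter-Glo luminescence.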
HT1080 IDH1KD tx – qHTS for induction of synthetic lethality in tumor cells producing 2HG: qHTS for the HT-1080-IDH1KD cell line. HT-1080 IDH1 knockdown viability, ATP luminescence, 48 h. Potency, µM (series often up to 46.1 µM), for the others: top-dose activity, negative = toxicity, actives largely listed as cytotoxic. 2% of 360,000 active. AID 686971, 2013;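 note: potency is the fitted concentration of half-maximal effect; 0% = DMSO wells and -100% = cell-free medium wells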
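CellTiter-Glo luminescence after 48 h compound exposure at 37 degrees C of IDH1-knockdown HT-1080 cells in 5% FBS RPMI. %Activity scaled between DMSO wells and cell-free media wells, with curves fitted and assigned curve classes.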
DT40 TDP1 CPT – qHTS for Inhibitors of human tyrosyl-DNA phosphodiesterase 1 (TDP1): qHTS in cells in presence of CPT; 12% of 420,000 active; Potency, µM (titrated, usually from 46.2 µM), inactives show at the highest dose activity change, negative = growth inhibition, usual class: inhibitors; chicken DT40 Tdp1-/-;hTDP1 cells + 20 nM CPT, ATP luminescence, 48 h; AID 686979, 2013; note: potency is the fitted concentration of half-maximal effect; nearly all actives have a fitted effect of over 55% in size
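Chicken DT40 Tdp1-/- cells complemented with human TDP1, 400 cells/well, exposed to compounds plus 20 nM camptothecin for at least 48 h at 37 C; viability read as ATP content by CellTiter-Glo luminescence.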
* hit, by the source's call; ? = inconclusive; / = no result given. Unless noted, calls come from the whole dose curve; as a rule, active = well fitted curve in the direction sought with a large enough effect; inconclusive = small, poorly fitted or top-dose-only effect, or another doubt; inactive = no such curve, though single readings can be large; an effect the other way counts as inactive or inconclusive. Unless noted, % is set by controls: 0 for no effect and ±100 for the full control effect.

SMILES | IL-1B inflam inh | HT1080NT lethal | TDP1 cell noCPT | HT1080 IDH1KD tx | DT40 TDP1 CPT
COC(=O)c1c(C)cc(OC(=O)c2c(C)cc(O)c(C=O)c2O)c(C)c1O | / | / | 4.1µM* | / | 5.8µM*
Cc1ccc(N=Cc2c(C)[nH]n(-c3nc4ccccc4[nH]3)c2=O)cc1 | 8 | 2.9µM* | 4.1µM* | 3.3µM* | 3.3µM*
CCCCN=Cc1c(C)[nH]n(-c2ccccc2)c1=S | -5 | -1% | ? | -2% | -28%
COc1cccc(NC(=O)CN(C)C(=O)c2cccc(S(=O)(=O)N3CCN(c4ccccc4)CC3)c2)c1 | -4 | 0% | -59% | -7% | ?
Cc1ccc2c(C)c(C(=O)NCCc3ccco3)oc2c1C | -16 | 9% | 1% | 6% | -21%
CC1C(=O)N(Cc2cn(Cc3ccco3)nn2)CCS(=O)(=O)N1Cc1ccc(-c2ccc(Cl)cc2)cc1 (stereo not given) | -28 | -19% | 13µM* | -26% | 18µM*
C=CCn1c(SCc2ccc(Cl)cc2)nc2c1c(=O)[nH]c(=O)n2C | 3 | -28% | 21µM* | -3% | ?
C(=N/Nc1nc(-c2ccccc2)cc(-c2ccccc2)n1)/c1cccnc1 | -53* | -16% | 16µM* | -10% | ?
O=C(CSc1nc(O)cc(=O)n1-c1ccc(Cl)c(Cl)c1)Nc1ccc(Cl)cc1Cl | 19 | 2% | -14% | 4% | 1%
COc1ccccc1Cc1c(-c2ccc(OC)c(OC)c2)nc2c(Cl)cc(C(F)(F)F)cn12 | -20 | 15% | -27% | 2% | -27%
CCn1c(=O)c2cc(C(=O)NC3CCC(C)CC3)sc2c2ccccc21 (stereo not given) | / | / | -85% | / | 16µM*
Cc1nn(Cc2c(F)c(F)c(F)c(F)c2F)c(C)c1NC(=O)c1cccc(COc2ccc(Cl)cc2)c1 | -6 | 6% | 7.3µM* | 4% | 10µM*
COC(=O)c1cc2occc2n1CC(=O)Nc1cc(OC)cc(OC)c1 | -52* | -7% | -3% | 0% | -8%
COC(=O)c1ccc(NC(=O)N2CCC(CN3CCc4ccccc4C3)CC2)cc1 | / | / | -27% | / | ?
C=C1c2ccccc2S(=O)(=O)N(Cc2ccccc2)C1COCc1ccccc1 (stereo not given) | -3 | -2% | -27% | 1% | -30%
Cc1cc(=O)n(CC(=O)N2CCCc3ccccc32)c2c1c(C)nn2-c1cccc(F)c1 | / | / | ? | / | 16µM*
O=C(CCl)c1ccc2c(c1)CCN2C(=O)C1CCCCC1 | -103* | 23µM* | 1.6µM* | ? | 1.3µM*
O=C(Nc1nnc(-c2ccccc2)s1)C1CCCN(C(=O)c2ccoc2)C1 (stereo not given) | / | / | -25% | / | ?
CSc1ccc(Cn2c(C)c(C(=O)NCc3cccs3)sc2=O)cc1 | / | -24% | 23µM* | -26% | ?
COc1cc(C(=O)NCC(c2ccc(N(C)C)cc2)N2CCc3ccccc32)cc(OC)c1OC (stereo not given) | / | / | 18µM* | / | 7.3µM*
Cc1ccc(-c2cc3nccc(-c4cc([N+](=O)[O-])ccc4O)n3n2)cc1 | / | / | 23µM* | / | 23µM*
COc1ccccc1C1CC(c2cccc(NS(C)(=O)=O)c2)=NN1S(=O)(=O)c1ccccc1 (stereo not given) | -3 | 1% | -1% | -7% | -5%
COC(=O)c1cc(S(=O)(=O)Nc2ccc(C)cn2)c[nH]1 | 8 | -3% | -1% | 5% | -23%
O=C1CC(N2CCN(Cc3ccc4c(c3)OCO4)CC2)C(=O)N1CCc1ccccc1 (stereo not given) | 6 | -5% | ? | -6% | 13µM*
CCN(CC)S(=O)(=O)c1ccc2oc(C(=O)NCc3ccc(C)cc3)c(C)c2c1 | -24 | -21% | ? | ? | ?
SMILES | IL-1B inflam inh | HT1080NT lethal | TDP1 cell noCPT | HT1080 IDH1KD tx | DT40 TDP1 CPT
Clc1ccc(Cn2c3c(c4ccccc42)CCc2cc4ccccc4nc2-3)cc1 | / | / | -7% | / | 0%
Cc1ccc(C(CCNC(C)c2cccs2)c2ccco2)cc1 (stereo not given) | ? | ? | 18µM* | ? | ?
CC1CCN(S(=O)(=O)c2cc(C(=O)N3CCN(c4ccccc4)CC3)ccc2Br)CC1 | -18 | -10% | 15µM* | ? | 23µM*
O=C1COC(c2ccccc2)=CN1Cc1ccccc1 | -2 | 2% | -11% | 1% | -17%
CCn1c(CN2CCC(C)CC2)nc2cc(NC(=O)c3cccc([N+](=O)[O-])c3)ccc21 | / | / | 23µM* | / | 15µM*
CC1CCC2(CC1)C(Nc1cccc(Cl)c1)=NC(=S)N2CC#N (stereo not given) | -4 | ? | 16µM* | -26% | ?
CCNC(=O)C1CCCN(C(=O)c2ccc3c(c2)CCO3)CC1 (stereo not given) | 7 | 24% | -26% | 8% | 28%
O=C(/C=C/c1cccc([N+](=O)[O-])c1)OCC(=O)N1CCCCC1 | 11 | -1% | 5% | -16% | 12%
CC(=O)c1cccc(NC(=O)CCCN2C(=O)COc3ccc(C)cc32)c1 | / | / | ? | / | 18µM*
CC(C)(C)c1ccc(O)c(N=Cc2cc(Br)ccc2O)c1 | 55 | 4% | 26µM* | 5% | ?
COc1ccc(-c2nc3sc(CCNC(=O)C(=O)Nc4ccccc4C#N)c(C)n3n2)cc1 | / | / | -21% | / | -9%
Cc1ccc(C)c(N2CCN(C(=O)c3ccc4[nH]c(C)c(C)c4c3)CC2)c1 | / | / | 12µM* | / | 12µM*
Cc1cc(Cl)ccc1-c1nc(NC(C)C)nc2ccsc12 | 15 | -2% | 23µM* | 0% | 18µM*
